Screens: PubChem BioAssay, ICCB-Longwood Screening Facility, Harvard Medical School
MbtI inh: MbtI salicylate synthase inhibitors, primary screen, biochemical, fluorescence intensity. P9WFX0. inhibition, % (no concentration beside the values). 0.89% of 100,000 active. purified MbtI enzyme, fluorescence intensity read-out; in the data active means inhibition mostly above about 56%, no sharp cut-off; inactive means mostly below about 77%
AID504770: growth inhibition of E. coli YBA685, primary screen, V. cholerae RctB inhibitors; E. coli YBA685 rctB-dependent plasmid, OD600 growth, 3 h; active compounds read low; 0.27% of 130,000 active; z-score (test concentration not listed); AID 504770, 2011; in the data active means z-score below about -2, passing the limit was not always enough
MenB inh: M. tuberculosis MenB inhibitors, primary screen, biochemical, absorbance | 1,4-dihydroxy-2-naphthoyl-CoA synthase (Mycobacterium tuberculosis (strain ATCC 25618 / … | MenB enzyme assay, absorbance read-out | inhibition, % (concentration not given with the values) | 0.43% of 100,000 active | AID 540299, 2011; in the data active means inhibition above about 21%, passing the limit was not always enough
Polio RdRp inh: poliovirus RdRp elongation inhibitors, primary screen, biochemical, fluorescence polarization, total intensity. AID 588519, 2011. poliovirus polymerase elongation; active compounds read low. % elongation, % (compound at 16.7 µg/mL). Genome polyprotein (Poliovirus type 1 (strain Mahoney)), P03300. 0.66% of 150,000 active; in the data active means % elongation below about 90%
Target sequence (P03300 1749-2209 limits assumed): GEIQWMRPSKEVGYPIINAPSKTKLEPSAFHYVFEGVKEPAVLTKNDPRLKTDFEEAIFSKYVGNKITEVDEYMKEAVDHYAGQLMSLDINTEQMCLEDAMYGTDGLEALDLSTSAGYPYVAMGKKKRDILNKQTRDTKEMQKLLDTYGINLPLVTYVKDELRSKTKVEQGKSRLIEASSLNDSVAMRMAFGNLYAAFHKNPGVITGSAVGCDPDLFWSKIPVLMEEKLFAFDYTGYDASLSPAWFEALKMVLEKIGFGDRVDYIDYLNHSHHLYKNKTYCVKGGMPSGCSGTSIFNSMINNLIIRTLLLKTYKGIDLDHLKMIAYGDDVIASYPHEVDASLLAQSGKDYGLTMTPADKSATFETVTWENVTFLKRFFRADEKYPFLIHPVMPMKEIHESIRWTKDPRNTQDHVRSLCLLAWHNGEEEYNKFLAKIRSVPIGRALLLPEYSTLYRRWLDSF
A number is an active result; 0 = inactive; - = not tested or not shown; ! = not active in a repeat. An excerpt weighted towards active compounds, which were near 1.4% of everything screened.

SMILES | MbtI inh | AID504770 | MenB inh | Polio RdRp inh
NC(=O)C1CCN(C(c2ccc(F)cc2)c2nnc(-c3ccccc3)o2)CC1 (configuration not stated) | 0 | 0 | 0 | 0
O=C(SC1=NCCc2ccccc21)c1ccccc1 | 0 | 0 | 0 | 0
Cc1ccc(/C=C/C(=O)OCC(=O)c2cc(C)n(CC3COc4ccccc4O3)c2C)o1 (configuration not stated) | 0 | 0 | 0 | -
c1ccc2[nH]c(SCCCN3CCCCC3)nc2c1 | 0 | 0 | 0 | 0
COc1cccc(CNC(=O)Nc2cn(CC(C)C)c(=O)c3ccccc23)c1 | - | - | - | 31
COc1cc(C(F)(F)F)c(C(=O)N(C)Cc2ccc(Cl)cc2)cn1 | - | 0 | - | -
O=C(Cn1cnc2ccccc2c1=O)N1CCc2ccccc21 | 0 | 0 | 0 | 0
COC1(NS(=O)(=O)c2ccc(C)cc2)C(C)=CC(=O)C=C1C | 94 | 0 | - | -
CNC(=O)c1c(C)[nH]c(=S)c(C#N)c1-c1ccco1 | 98.7 | 0 | 0 | 0
CN(Cn1[nH]c(-c2cccs2)nc1=S)C1CCCCC1 | 0 | 0 | 0 | 0
CC1(C)c2sc(=O)[nH]c2SC2C(=O)N(c3ccc(Br)cc3)C(=O)C21 (configuration not stated) | 0 | 0 | 0 | 0
CN(C)C(=O)CSc1ccccc1C(=O)O | 0 | 0 | 0 | 0
CC(=O)NC(NC(C)=O)c1ccc2c(c1)OCO2 | 0 | 0 | 31 | 0
COC(=O)C1Cc2ccccc2CN1 (configuration not stated) | 0 | 0 | - | 0
Cn1c(=NC(=O)c2cccc(F)c2)sc2ccccc21 | 0 | 0 | 0 | 0
CCOC(=O)c1c(SCC)nc(=O)[nH]c1C | 0 | 0 | 0 | 0
CC(C)(C)SCC(=O)O | 0 | 0 | 0 | 84
CCO/C=C1/C(=O)NC(=O)c2ccccc21 | 0 | 0 | 0 | 0
CCNc1nc(NCC)nc(NCCO)n1 | 0 | 0 | 32 | 0
CC1(C)CC(=O)C=C(Nc2ccccc2F)C1 | 0 | -2.5 | 0 | 0
Cc1onc(-c2ccccc2)c1C(=O)OCC(=O)c1ccc2[nH]c(=O)[nH]c2c1 | 0 | 0 | 0 | 76
O=c1[nH]nc(SCc2cccc3ccccc23)c(=O)[nH]1 | 51 | 0 | 0 | 0
CCc1ccc(N2C(=O)CC(Sc3ccccn3)C2=O)cc1 (configuration not stated) | 69 | 0 | 0 | 0
COc1ccc(NC(=O)c2cc3ccc(O)cc3oc2=Nc2ccc(C(=O)O)cc2)cc1 | 0 | 0 | 0 | 0
CCOC(=O)c1sc(C)c2c(=O)[nH]c(-c3ccc(SC)cc3)nc12 | 63.6 | 0 | - | -
SMILES | MbtI inh | AID504770 | MenB inh | Polio RdRp inh
COc1ccc(-c2c(C#N)c(N)nc(OC)c2C#N)cc1 | 0 | 0 | 0 | 0
O=C1C(=Cc2ccc(C(F)(F)F)cc2)C(=O)c2ccccc21 | 0 | 0 | 0 | 0
OC(COCC1CC=CCC1)CN(Cc1ccccc1)Cc1ccccc1 (configuration not stated) | - | 0 | 0 | 86.0
CSc1ccc(CCNC(=O)Nc2cn(C)c(=O)c3ccccc23)cc1 | 0 | 0 | 0 | 45.0
CC(=O)n1c(=S)[nH]c2ccccc21 | 101 | 0 | 0 | 0
CC(C)c1ccc(-c2nc(N3CCCCCC3)[nH]c(=O)c2C#N)cc1 | 0 | 0 | 0 | 0
Cc1cc(C(=S)NC(=O)c2ccccc2)c(C)n1C | 65 | 0 | 0 | 0
O=C1C(Sc2ncn[nH]2)=C/C(=N/S(=O)(=O)c2ccc(Cl)cc2)c2ccccc21 | 95 | 0 | - | -
O=c1[nH][nH]c(=S)n1C1CCCCC1 | 56.9 | 0 | 0 | 0
CC(NCc1cccs1)C(=O)Nc1ccc(S(=O)(=O)N2CCCC2)cc1 (configuration not stated) | 0 | 0 | 0 | 0
O=C1CC(=O)c2ccc3c4c(ccc1c24)C(=O)CC3=O | 93 | 0 | 0 | 0
COc1cccc(OC)c1C(=O)N(C(=O)c1c(OC)cccc1OC)c1oc(-c2ccco2)c(-c2ccco2)c1C#N | 0 | 0 | 0 | 0
CNCc1nnc(-c2ccccc2)o1 | 0 | 0 | 0 | 0
Cc1ccc(CNCCN2CCOCC2)o1 | - | 0 | 0 | 0
Cc1ccc(C(C)C)cc1OC(=O)c1cn(CCC#N)nc1-c1cccs1 | 0 | 0 | 0 | 0
Cc1ccc(-c2nc(N)s[n+]2-c2ccccc2)cc1 | - | -2.35 | - | -
CCOC(=O)c1cnc2ccccc2c1NCCc1ccccc1 | 0 | 0 | 0 | 0
O=C(C1CCCCC1)N1CCCCCCC1 | 0 | 0 | 0 | 0
CC1(C)N=C(c2ccccc2)C(=S)N1C(=O)c1ccccc1 | 56.6 | 0 | 0 | 0
CC(C(=O)O)c1ccc(N2Cc3ccccc3C2=O)cc1 (configuration not stated) | 0 | 0 | 0 | 102!
CCOC(=O)c1c(-c2ccccc2)csc1NC(=O)CCCC(=O)O | - | 0 | - | -
Cc1nc(-c2ccccc2)cc(=O)[nH]1 | 0 | 0 | 36.5 | 0
O=C(CSC1=NCCc2ccccc21)c1ccccc1Cl | 0 | 0 | 0 | 68.0
N#CC1=C(C#N)NC2(CCCCC2)C2CCCCC2=N1 (configuration not stated) | 0 | 0 | 0 | 0
O=c1[nH]c(=S)[nH]c(C(F)(F)F)c1Cc1ccc(Cl)c(Cl)c1 | 0 | 0 | 0 | 0
SMILES | MbtI inh | AID504770 | MenB inh | Polio RdRp inh
CCOC(=O)c1c(NC(=O)c2ccc(Br)cc2)sc2c1CCCC2 | - | - | - | 87
O/N=c1/sc2ccccc2n1CCS | 69 | 0 | 0 | 0
S=C=NCCc1ccccc1 | 65.0 | 0 | 0 | 89.0
COc1cc(OC)c(OC)cc1CN1CCN(c2cccc(C)c2C)CC1 | 0 | 0 | 0 | 0
Cc1ccc(C2=NNC(=S)C3=CNc4ccccc4N32)cc1 | - | 0 | 0 | 0
Cc1cccc(NC(=O)c2c(NC(=O)C(F)(F)F)sc3c2CCCCC3)c1 | - | - | - | 0
Cc1ccccc1C=C1C(=O)N(C)C(=S)N(C)C1=O | 72 | 0 | 0 | 0
CCN(CC)S(=O)(=O)c1cccc(-n2sc3ccccc3c2=O)c1 | 100 | 0 | 0 | 0
CCOC(=O)c1ccc(-c2ccc(/C=C(/C#N)C(=O)Nc3ccc(C)cc3C)o2)cc1 | 0 | 0 | 0 | 0
O=c1ccsn1Cc1ccccc1 | 93 | -9.2 | 0 | 0
S=c1[nH]nc(Cc2ccccc2)n1Cc1ccccc1 | 62! | 0 | 0 | 0
O=C(CC(NC1CC1)C(=O)O)c1ccc(Cl)cc1 (configuration not stated) | - | 0 | 35 | 0
O=C(CSC1=Nc2ccccc2C2CC=NN12)Nc1ccc2c(c1)CCC2 (configuration not stated) | 0 | 0 | 0 | 3.0
CCO/C=C1/C(=O)N(c2ccc(OC)cc2)C(=O)c2ccccc21 | 0 | 0 | 0 | 82
O=C1c2ccccc2C(=O)C1(O)N1CCOCC1 | 0 | 0 | 0 | 34
N#Cc1c(N(C(=O)/C=C/c2ccco2)C(=O)/C=C/c2ccco2)oc(-c2ccco2)c1-c1ccco1 | 0 | 0 | 0 | 89
N=C(N)SCP(=O)(c1ccccc1)c1ccccc1 | 0 | 0 | 49.0 | 0
CC(C)CCN1COc2ccc3c4c(oc3c2C1)C(=O)c1ccccc1C4=O | 0 | 0 | 0 | 0
C=CCn1c(=O)c2ccccc2n2c(SCC(=O)c3cc(C)ccc3C)nnc12 | 0 | 0 | 0 | 0
CN1CCN(CC(=O)CCN2C(=O)/C(=C/c3ccccc3Cl)SC2=S)CC1 | 0 | 0 | 0 | 0
